# Screening results as filed in PubChem BioAssay.
# SW480 rerep – A quantitative high throughput screen for small molecules that induce DNA re-replication in SW480 colon adenocarcinoma cells; 340,000 tested, 1.8% active; Potency, µM (highest dose often 46.1 µM), for the others: top-dose re-replication activation, most hits filed as activators; SW480 DNA re-replication, Hoechst DNA content imaging, 48 h; AID 624297, 2012; further: potency means the concentration at half of the fitted maximal effect; % of control where 0% means no effect; nearly all actives have a fitted effect of over 55% in size
#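 Readout is total intensity of Hoechst-stained nuclei, excited at 405 nm and collected at 500-530 nm. Compound treatment lasted 48 hr at 37 C in 5% CO2 before staining.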
# MCF10A rerep – A quantitative high throughput screen for small molecules that induce DNA re-replication in MCF 10a normal breast cells; MCF 10A DNA re-replication, Hoechst nuclear intensity, 48 h; Potency, µM (titrated, usually from 46.1 µM), for inactives: at the top dose activity, positive = re-replication, actives largely listed as activators; 350,000 tested, 2.9% active; further: potency means the concentration at half of the fitted maximal effect; % of control where 0% means no effect; nearly all actives have a fitted effect of over 50% in size
# hERG WT inh – qHTS for Inhibitors of KCHN2 3.1: Wildtype qHTS. 340,000 tested, 0.37% active. activity change, % at 1.84 µM. U2OS, BacMam KCNH2, thallium flux FluxOr; active compounds read low. Voltage-gated inwardly rectifying potassium channel KCNH2 (Homo sapiens), Q12809;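 active means maximum activity change below -70%; inconclusive means maximum activity change between -70% and -50%; inactive means maximum activity change above -50%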; further: on the % scale 0 is the no-effect control and ±100 the full control effect
# Target sequence (Q12809 whole entry, looked up): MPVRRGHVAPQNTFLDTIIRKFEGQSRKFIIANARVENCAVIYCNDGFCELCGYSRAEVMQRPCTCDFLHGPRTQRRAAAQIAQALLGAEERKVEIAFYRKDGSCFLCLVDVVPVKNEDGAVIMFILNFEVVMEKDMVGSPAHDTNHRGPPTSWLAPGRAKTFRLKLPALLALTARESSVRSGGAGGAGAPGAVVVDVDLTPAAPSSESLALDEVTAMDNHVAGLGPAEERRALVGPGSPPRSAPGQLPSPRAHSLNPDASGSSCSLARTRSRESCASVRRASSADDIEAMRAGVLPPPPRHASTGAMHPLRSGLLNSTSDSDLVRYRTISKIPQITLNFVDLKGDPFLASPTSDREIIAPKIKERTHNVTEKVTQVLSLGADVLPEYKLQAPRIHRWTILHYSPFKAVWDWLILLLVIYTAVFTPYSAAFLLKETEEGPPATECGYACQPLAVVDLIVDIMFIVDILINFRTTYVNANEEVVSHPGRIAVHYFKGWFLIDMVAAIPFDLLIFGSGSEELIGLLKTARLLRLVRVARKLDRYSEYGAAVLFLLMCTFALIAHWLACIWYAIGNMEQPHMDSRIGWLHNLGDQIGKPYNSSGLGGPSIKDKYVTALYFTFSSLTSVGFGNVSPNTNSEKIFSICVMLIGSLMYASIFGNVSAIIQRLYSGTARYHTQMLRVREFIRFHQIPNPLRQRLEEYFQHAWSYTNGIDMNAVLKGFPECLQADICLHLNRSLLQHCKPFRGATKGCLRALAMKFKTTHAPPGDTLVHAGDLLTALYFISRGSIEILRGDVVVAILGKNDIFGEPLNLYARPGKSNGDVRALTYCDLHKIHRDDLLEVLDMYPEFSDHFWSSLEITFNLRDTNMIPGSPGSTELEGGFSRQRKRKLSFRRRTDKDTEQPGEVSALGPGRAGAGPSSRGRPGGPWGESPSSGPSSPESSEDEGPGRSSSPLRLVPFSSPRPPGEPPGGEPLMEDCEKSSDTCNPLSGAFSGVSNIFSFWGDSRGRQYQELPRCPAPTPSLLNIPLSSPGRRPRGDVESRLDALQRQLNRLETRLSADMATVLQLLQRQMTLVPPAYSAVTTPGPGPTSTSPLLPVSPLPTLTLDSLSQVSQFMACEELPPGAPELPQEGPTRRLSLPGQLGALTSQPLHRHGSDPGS
#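 U2OS cells were transduced with wild-type KCNH2 virus (2.03 x 10^8 / mL) for 4 h at room temperature, then cultured overnight at 37 C. Thallium flux was read with FluxOr dye. Rate constants were normalized to DMSO controls.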
# KCNH2 3.1 block – qHTS for Inhibitors of KCHN2 3.1: Mutant qHTS; Potassium voltage-gated channel subfamily H member 2, brain isoform KCNH2 3.1 (human); U2OS KCNH2 3.1, thallium flux FluxOr; active compounds read low; activity change, % (tested at about 1.8 µM); 340,000 tested, 0.95% active; AID 720553, 2013;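 active means maximum activity change below -70%; inconclusive means maximum activity change from -70% to -50%; inactive means maximum activity change above -50%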;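 further: thallium influx rate constant from kinetic fluorescence after stimulation buffer; on the % scale 0 is the no-effect control and ±100 the full control effect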
#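 Virally transduced U2OS (3.1 isoform, 4 h infection in dark at RT) → overnight 37 C → FluxOr + Red40 in HBSS/HEPES, 45 min → stimulation buffer, 2 min kinetic read → rate constant vs DMSO controls.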
# KB-3-1 cytotox – qHTS assay for MDR1-selective chemotherapeutics: Primary screen using the parental adenocarcinoma cell KB-3-1; KB-3-1 viability, CellTiter-Glo ATP luminescence, 72 h; Potency, µM (highest dose often 46.1 µM), hits mostly cytotoxic; 400,000 tested, 1.4% active; further: potency means the concentration at half of the fitted maximal effect; on the % scale 0 is the no-effect control and ±100 the full control effect; nearly all actives have a fitted effect of over 60% in size
#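 Luminescent ATP read-out (CellTiter-Glo) measures survival of drug-naive KB-3-1 cells after 72 h compound exposure at 37 °C. Titration series was screened from lowest to highest concentration, with DMSO vehicle plates as background controls.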
# KB-V1 cytotox – qHTS assay for MDR1-selective chemotherapeutics: Primary screen using the drug-selected MDR subline cells KB-V1; KB-V1 MDR cells viability, CellTiter-Glo, 72 h; 400,000 tested, 3.4% active; Potency, µM (top dose mostly 46.1 µM), actives largely listed as cytotoxic; further: potency means the concentration at half of the fitted maximal effect; on the % scale 0 is the no-effect control and ±100 the full control effect; nearly all actives have a fitted effect of over 60% in size
#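 qHTS viability screen in drug-selected KB-V1 MDR cells: 72 h compound treatment at 37 degrees C, ATP luminescence end point.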
# Active calls of the source: *; i = inactive; ? = inconclusive; . = no result shown; [ ] = dose if it differs, or a comment. Shown are actives, neighbours in structure and some others; about 7.6% of the full set was active somewhere. Unless noted, the call rests on the fitted dose curve; in most records, active means well fitted curve in the direction sought with a large enough effect; inconclusive means small, poorly fitted or top-dose-only effect, or another doubt; inactive means no such curve, though single readings can be large; an effect the other way counts as inactive or inconclusive.
SMILES,SW480 rerep,MCF10A rerep,hERG WT inh,KCNH2 3.1 block,KB-3-1 cytotox,KB-V1 cytotox
COc1ccccc1NC(=O)CCCN1C(=O)C2CC=CCC2C1=O (configuration not stated),-10%,0%,-3,7,i,i
Cc1ccc(S(=O)(=O)c2c(C)nn(C(C)(C)C)c2OC(=O)C2CCCC2)cc1,-5%,?,-1,-5,?,?
CCC(C)(C)c1ccc(OCCCC[n+]2cccc(C)c2)c(C(C)(C)CC)c1,?,?,-5,-5,3.3µM*,i
Cc1ccc(-c2cc(-c3ccc(F)cc3)c(C#N)c(N)n2)o1,21µM*,4.1µM*,-2,.,i,i
CC(C)(C)NC(=O)c1cccc(NC(=O)CSc2ccc(Cl)cc2)c1,-147%,-3%,8,-25,?,15µM*
CCOc1ccc(-n2cc(-c3ccccc3)c3c(N4CCOCC4)ncnc32)cc1,2%,?,-1,6,i,i
CCOC(=O)c1ccccc1NC(=O)CSc1nc2ccccc2c(=O)n1CCCN1CCOCC1,?,13µM*,10,-17,i,i
CCC(=O)Nc1ccc(C=C(C(C)=O)C(C)=O)cc1,-3%,16µM*,4,-4,?,i
CCN1CCN(c2oc(COc3ccc(Cl)cc3)nc2C#N)CC1,-1%,9%,22,-83*,i,i
COc1ccccc1/C=C1\SC(=O)N(CC(=O)N(C)C2CCS(=O)(=O)C2)C1=O (configuration not stated),17%,8%,0,8,i,i
O=C(Nc1ccc(CN2CCOCC2)cc1)c1ccc(-c2ccc(Br)cc2)o1,?,?,12,-103*,i,21µM*
CC1CCN(C(=O)CN(C)S(=O)(=O)c2cccc3nsnc23)CC1,-3%,1%,-3,8,i,23µM*
O=C1c2cccc3c([N+](=O)[O-])ccc(c23)C(=O)N1c1ccccn1,12µM*,4.1µM*,-22,0,i,?
O=C(Nc1ccc(N2CCN(C(=O)c3ccccc3)CC2)cc1)c1cccs1,-1%,5%,-136*,-177*,i,?
COc1ccc2sc(-c3ccc(N(C)C)cc3)c(C#CC(C)(C)O)c2c1,2.1µM*,12%,-16,-38,i,i
Cc1c(C)c2c(OCC(=O)N3CCC(O)CC3)cc3c(c2oc1=O)CCC(C)(C)O3,-5%,2%,-8,8,i,i
O=C(NCCc1ccccc1)c1ccccc1NS(=O)(=O)N1CCCC1,-3%,-10%,-6,-18,i,i
COc1cccc(N(CC(=O)NC2CCCCC2)C(=O)Cn2nnc(-c3ccc(C)o3)n2)c1,-4%,-3%,-7,2,i,?
O=C(CN1C(=O)COc2ccccc21)Nc1ccccc1F,4%,14%,-15,-9,?,i
Cc1ccc(CC(=O)Nc2c(C(=O)N3CCN(c4ccccc4)CC3)oc3ccccc23)cc1,.,.,.,.,i,?
CCN(CC)S(=O)(=O)c1ccc(N2CCN(C)CC2)c(NC(=O)Nc2ccc(C)cc2)c1,2%,12µM*,2,-5,i,i
Cc1ccccc1CN(C)CCc1ccccn1,-2%,0.65µM*,32,-2,i,i
COc1cc(CNC2CCCC2)cc(Cl)c1OCc1ccccc1F,-6%,2%,3,-7,i,23µM*
COc1ccc(C(=O)N2CCN(c3ccc(NC(=O)c4cccs4)cc3)CC2)cc1,0%,3%,12,-92*,.,.
CCCCN(CC)CCCNC(=O)Cn1ncc2c3ccccc3n(Cc3ccccc3F)c2c1=O,.,.,.,.,i,i
